According to PubChem BioAssay (NCI):
Compounds without any hit were thinned out: in the full panel of roughly 83,000, 20% have a hit.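 96-well plates, one dose, 48 hours. Percent growth reported; active if below 10.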

Columns and labels:
Assay in all cases: NCI-60 one-dose screen, 48 h (100 = growth as untreated, 0 = no growth, -100 = all killed)
Conditions in all cases: 10 µM unless noted
[1] = system: NCI-H23 lung
[2] = system: NCI-H226 lung
[3] = system: NCI-H322M lung
[4] = system: HOP-62 NSCLC
[5] = system: NCI-H460 lung
[6] = system: HOP-92 NSCLC
[7] = system: NCI-H522 lung
[8] = system: A549/ATCC NSCLC
[9] = system: 786-0 renal
[10] = system: COLO 205 colon
[11] = system: DU-145 prostate
[12] = system: K-562 leukemia
[13] = system: MALME-3M melanoma
[14] = system: MDA-MB-231 breast
[15] = system: RXF 393 renal
[16] = system: SF-295 CNS
[17] = system: SF-539 CNS
[18] = system: UACC-257 melanoma
[19] = system: M14 melanoma
[20] = system: SF-268 CNS

Measured: growth

COc1ccc2c(c1)Nc1ccccc1S2
inactive: [1] 104% | [2] 108% | [3] 101% | [4] 105% | [5] 109% | [6] 78.5% | [7] 98.9% | [8] 104% | [9] 98.7% | [10] 111% | [11] 116% | [12] 102% | [13] 105% | [14] 109% | [15] 115% | [16] 108% | [17] 103% | [18] 115% | [19] 101%

Nc1nnc2cc(F)ccc2n1
inactive: [1] 90.6% | [2] 96.3% | [3] 106% | [4] 101% | [5] 107% | [6] 85.2% | [7] 99.8% | [8] 113% | [9] 105% | [10] 134% | [11] 102% | [12] 97.2% | [13] 107% | [14] 102% | [20] 99.6% | [17] 107% | [18] 110% | [19] 99.3%

O=[N+]([O-])c1c(Cl)ncnc1Cl
inactive: [1] 111% | [2] 100% | [3] 125% | [4] 104% | [5] 93.2% | [6] 85.7% | [7] 97.3% | [8] 92.8% | [9] 109% | [10] 113% | [11] 110% | [12] 109% | [13] 104% | [14] 120% | [15] 108% | [17] 88.9% | [18] 86% | [19] 118%

O=C(CC(CC(=O)c1ccccc1)c1ccccn1)c1ccccc1
inactive: [1] 92.9% | [2] 95.7% | [3] 102% | [4] 105% | [5] 102% | [6] 94.7% | [7] 95.1% | [8] 98.5% | [9] 113% | [10] 101% | [11] 110% | [12] 92.6% | [13] 91.5% | [14] 92.7% | [15] 111% | [20] 105% | [17] 106% | [18] 105% | [19] 103%

Nc1cc(N)ncn1
inactive: [1] 95.1% | [2] 93.9% | [3] 103% | [4] 112% | [5] 107% | [6] 96% | [7] 104% | [8] 103% | [9] 104% | [10] 104% | [11] 110% | [12] 91.3% | [13] 106% | [14] 96.1% | [20] 102% | [16] 104% | [17] 99.2% | [18] 112% | [19] 97.2%

Cc1ccc(NC(=S)N2CCOCC2)cc1C
inactive: [1] 107% | [2] 92.4% | [3] 85.5% | [4] 99.7% | [5] 106% | [6] 95% | [7] 84.2% | [8] 96.8% | [9] 97% | [10] 118% | [11] 109% | [12] 95.4% | [13] 93.8% | [14] 99.9% | [20] 110% | [16] 96.2% | [17] 103% | [18] 93.5% | [19] 93.1%

O=C(O)c1cc(I)ccc1O
inactive: [1] 103% | [2] 99% | [3] 95.7% | [4] 100% | [5] 108% | [6] 121% | [7] 111% | [8] 93.3% | [9] 107% | [10] 127% | [11] 116% | [12] 114% | [13] 90.3% | [14] 110% | [20] 111% | [16] 105% | [17] 97.7% | [18] 104% | [19] 110%

CCNc1ncnc2[nH]ncc12
inactive: [1] 114% | [2] 98.9% | [3] 96.1% | [4] 103% | [5] 106% | [6] 101% | [7] 113% | [8] 107% | [9] 105% | [10] 114% | [11] 117% | [12] 119% | [13] 72% | [14] 107% | [20] 112% | [16] 112% | [17] 96.2% | [18] 89.2% | [19] 107%

ON1CCCC1
inactive: [1] 108% | [2] 103% | [3] 108% | [4] 108% | [5] 109% | [6] 92.4% | [7] 91.9% | [8] 100% | [9] 98.4% | [10] 113% | [11] 113% | [12] 90.7% | [13] 106% | [14] 114% | [15] 107% | [20] 106% | [17] 108% | [18] 102% | [19] 104%
